# According to PubChem BioAssay:
# Inconclusive results are not listed. Activity calls are given as the source filed them. Unless noted, the rule behind the calls is not given here.
# How the values were obtained:
# [1] = tested on: Aerobactin synthetase IucA (Klebsiella pneumoniae); test: inhibition of K. pneumoniae IucA enzyme – biochemical, Tocris library, absorbance (AID 1345561); details: purified IucA enzyme assay, absorbance (OD) read-out; stronger effect = lower value;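 tested at 8 µM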;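 note: 100% = enzyme without compound and 0% = no enzyme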
# [2] = viability loss with induced miR-34 in A549 – imaging, A549 dox-inducible miR-34, nuclei and caspase counts, primary screen (AID 1347080;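 active = compounds whose cell count with miR-34 switched on is under 0.7 times the count with it off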); details: A549 miR-34 inducible, Hoechst nuclei count, 48 h
# [3] = galactose survival enhancers in mitochondrial complex I cybrids – cell-based, galactose medium, ATP luminescence, primary screen (AID 1645843;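 active = z-score of at least 1.8 in each of two replicates, scored against plate mean and spread of sample wells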;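 note: positive z means more ATP and so rescue of galactose-driven cybrid death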); details: complex I mutant cybrid cells, 72 h, stronger effect = higher value
# [4] = compounds altering circadian rhythm period length – cell-based, LOPAC library, luminescence reporter (AID 2774); details: circadian reporter cells, at 7 µM, actives lie on both sides;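 note: values are relative to mean of DMSO wells on each plate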
# [5] = tested on: Hepatitis C virus NS3 helicase; test: blockers of NS3h binding to ssDNA – biochemical, fluorescence polarization, LOPAC1280 library, primary screen (AID 687035; in the data active = inhibition above about 37%); details: Purified HCV NS3 helicase, Cy5-dT15 ssDNA binding fluorescence polarization; stronger effect = higher value; concentration not given here
# [6] = compounds altering Cy5-DNA-NS3h complex signal – biochemical, LOPAC1280, artefact control for HCV NS3 helicase inhibitor project (AID 687037); details: Cy5-DNA-NS3h complex fluorescence interference counterscreen
# [7] = P. berghei load reduction in hepatocytes – cell-based, HepG2, luciferase luminescence, HepG2 viability, primary screen (AID 624349; in the data active = parasite load remaining mostly below about 12%, no sharp cut-off; inactive = mostly above about 10%;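 note: 100% = mean of DMSO negative control wells on the same plate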); details: P. berghei liver stage in HepG2, luciferase luminescence, concentration not given here; parasite load remaining: stronger effect = lower value; viability: measured here: HepG2 viability without parasites
# [8] = viability loss in pontine glioma line – cell-based, SU-DIPG-XVII, MIPE5.0, CellTiter-Glo, qHTS, dose response (AID 1347060; cut-off not given, nearly all actives have AC50 up to about 26 µM;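 for AC50: cells exposed to compound for 48 hours before viability readout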); details: CellTiter-Glo ATP luminescence
# [9] = viability loss in pontine glioma line – cell-based, SU-DIPG-XIII, MIPE4.0, CellTiter-Glo, qHTS, dose response (AID 1347061; cut-off not given, nearly all actives have AC50 up to about 37 µM;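 note: cells exposed to compound for 48 hours before readout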); details: CellTiter-Glo ATP luminescence
# [10] = viability loss in pontine glioma line – cell-based, JHH-DIPG-1, MIPE4.0, CellTiter-Glo, qHTS, dose response (AID 1347062; cut-off not given, nearly all actives have AC50 up to about 27 µM;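 note: cells exposed to compound for two days before readout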); details: JHH-DIPG-1 viability, CellTiter-Glo ATP luminescence
# [11] = viability loss in pontine glioma line – cell-based, SU-DIPG-IV, MIPE4.0, CellTiter-Glo, qHTS, dose response (AID 1347063; cut-off not given, nearly all actives have AC50 up to about 30 µM;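 note: compound exposure lasted 48 hours before the viability readout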); details: CellTiter-Glo ATP luminescence
# [12] = viability loss in pontine glioma line – cell-based, SU-DIPG-XIII, MIPE5.0, CellTiter-Glo, qHTS, dose response (AID 1347064; cut-off not given, nearly all actives have AC50 up to about 23 µM;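 note: cells exposed to compound for 48 hours before the viability read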); details: CellTiter-Glo ATP luminescence
# [13] = viability loss in pontine glioma line – cell-based, SU-DIPG-XXV, MIPE5.0, CellTiter-Glo, qHTS, dose response (AID 1347065; cut-off not given, nearly all actives have AC50 up to about 26 µM;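 note: cells exposed to compound for 48 hours before ATP readout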); details: CellTiter-Glo ATP luminescence
# [14] = growth inhibition of DIPG cells – cell-based, MIPE4.0 library, CellTiter-Glo luminescence, qHTS (AID 1347066; cut-off not given, nearly all actives have AC50 up to about 30 µM;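 note: cells exposed to compound for 48 hours before readout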); details: SU-DIPG-VI viability, CellTiter-Glo ATP luminescence
# [15] = JHH-DIPG-1 glioma cell viability, MIPE5.0 library, CellTiter-Glo luminescence, qHTS (AID 1347067; cut-off not given, nearly all actives have AC50 up to about 26 µM;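 note: cells exposed to compound for 48 hours before readout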); details: JHH-DIPG-1 glioma viability, CellTiter-Glo ATP luminescence
# [16] = growth inhibition of DIPG cells – cell-based, MIPE5.0 library, qHTS (AID 1347068; cut-off not given, nearly all actives have IC50 up to about 30 µM;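 note: cells exposed to compound for 48 hours before viability readout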); details: SU-DIPG-XXV viability
# [17] = stronger effect = lower value, cell number ratio, induced over uninduced
# [18] = measured here: relative caspase fold change +Dox/-Dox
# [19] = measured here: total cells with miR-34 induction, stronger effect = lower value
# [20] = measured here: total cells without miR-34 induction
structure (smiles),measurement,setting,value
O=S(c1ccccc1)c1ccc2nnnn2n1 (stereo not given),remaining activity,[1],106% (inactive)
same,fold change,[2]; [17],1.59 (inactive)
same,fold change,[2]; [18],0.481
same,cell count,[2]; [19],3220
same,cell count,[2]; [20],2020
same,z-score,[3],-0.805 (inactive)
Cc1nc2sccn2c(=O)c1CCN1CCC(=C(c2ccccc2)c2ccc(F)cc2)CC1,period change,[4],-0.05 h (inactive)
same,inhibition,[5],-1% (inactive)
same,fluorescence ratio (interference),[6],1 (inactive)
same,remaining activity,[1],120% (inactive)
same,fold change,[2]; [17],0.974 (inactive)
same,fold change,[2]; [18],1.11
same,cell count,[2]; [19],7180
same,cell count,[2]; [20],7370
same,z-score,[3],-0.655 (inactive)
O=C(CCCc1ccc(-c2ccccc2F)cc1)Nc1ccc(O)cc1,parasite load remaining,[7],21.2% (inactive)
same,viability,[7],102%
same,remaining activity,[1],95.9% (inactive)
same,fold change,[2]; [17],1.05 (inactive)
same,fold change,[2]; [18],1.19
same,cell count,[2]; [19],2340
same,cell count,[2]; [20],2220
same,z-score,[3],-0.66 (inactive)
Brc1cc2c(cc1[C@H]1Nc3ccccc3[C@H]3C=CC[C@H]31)OCO2 (racemic),remaining activity,[1],123% (inactive)
same,fold change,[2]; [17],0.953 (inactive)
same,fold change,[2]; [18],1.69
same,cell count,[2]; [19],6570
same,cell count,[2]; [20],6900
same,z-score,[3],-0.975 (inactive)
CC(C)C[C@H](CO)Nc1nc(S[C@@H](C)c2ccccc2)nc2nc(N)sc12,outcome,[8],inactive
Nc1[nH]nc2nc3ccccc3nc12,parasite load remaining,[7],38.7% (inactive)
same,viability,[7],97.8%
same,remaining activity,[1],110% (inactive)
same,fold change,[2]; [17],0.889 (inactive)
same,fold change,[2]; [18],0.743
same,cell count,[2]; [19],7860
same,cell count,[2]; [20],8840
same,z-score,[3],-0.17 (inactive)
CO[C@H]1/C=C\C=C(\C)C(=O)NC2=CC(=O)C(NCCN(C)C)=C(C[C@@H](C)C[C@H](OC)[C@H](O)[C@@H](C)/C=C(/C)[C@@H]1OC(N)=O)C2=O,AC50,[8],52.5 nM (active)
same,AC50,[9],83.3 nM (active)
same,AC50,[10],187 nM (active)
same,AC50,[11],13.2 nM (active)
same,AC50,[12],118 nM (active)
same,AC50,[13],235 nM (active)
same,AC50,[14],5260 nM (active)
same,AC50,[15],74.2 nM (active)
same,IC50,[16],1180 nM (active)
O=c1cc(N2CCOCC2)nc2c3ccccc3ccn12,parasite load remaining,[7],31.9% (inactive)
same,viability,[7],94.8%
same,remaining activity,[1],126% (inactive)
same,fold change,[2]; [17],0.935 (inactive)
same,fold change,[2]; [18],1.52
same,cell count,[2]; [19],8560
same,cell count,[2]; [20],9160
same,z-score,[3],1.56 (inactive)
